TDP1 inh: inhibitors of human tyrosyl-DNA phosphodiesterase TDP1. Q9NUW8. recombinant TDP1, AlphaScreen DNA substrate cleavage. Potency, µM (series often up to 130 µM), hits mostly inhibitors. hit rate 0.28% among 350,000. AID 485290; further: nearly all actives have a fitted effect of over 40% in size
Target sequence (Q9NUW8 whole entry, looked up): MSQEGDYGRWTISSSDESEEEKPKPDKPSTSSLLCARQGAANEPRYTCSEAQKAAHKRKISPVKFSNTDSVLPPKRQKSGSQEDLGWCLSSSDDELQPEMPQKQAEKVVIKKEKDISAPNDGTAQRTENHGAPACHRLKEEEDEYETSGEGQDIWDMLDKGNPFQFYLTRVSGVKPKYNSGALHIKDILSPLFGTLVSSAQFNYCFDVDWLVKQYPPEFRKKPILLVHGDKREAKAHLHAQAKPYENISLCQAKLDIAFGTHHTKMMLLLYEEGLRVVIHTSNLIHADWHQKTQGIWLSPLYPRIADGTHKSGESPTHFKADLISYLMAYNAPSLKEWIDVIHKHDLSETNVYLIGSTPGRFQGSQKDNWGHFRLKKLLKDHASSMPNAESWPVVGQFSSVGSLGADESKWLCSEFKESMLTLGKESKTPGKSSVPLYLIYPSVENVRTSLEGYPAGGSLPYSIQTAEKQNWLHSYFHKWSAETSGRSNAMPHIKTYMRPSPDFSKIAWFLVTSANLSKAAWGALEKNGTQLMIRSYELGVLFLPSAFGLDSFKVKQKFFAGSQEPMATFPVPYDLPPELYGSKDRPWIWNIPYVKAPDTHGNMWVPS
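Compounds were preincubated with Tdp1 (1 nM final) for 15 min at room temperature before substrate (15 nM final) started a 5 min reaction; beads (10 ug/ml final) were then added for 10 min before AlphaScreen detection.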
DT40 TDP1 no CPT: qHTS for Inhibitors of human tyrosyl-DNA phosphodiesterase 1 (TDP1): qHTS in cells in absence of CPT; DT40 Tdp1-/- hTDP1 cells, no CPT, ATP luminescence, 48 h; Potency, µM (titrated, usually from 46.2 µM), actives largely listed as inhibitors; hit rate 15% among 420,000; AID 686978, 2013; further: nearly all actives have a fitted effect of over 55% in size
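Growth kinetics read by CellTiter-Glo luminescence after ≥48 hr at 37 °C. Cells: DT40 Tdp1-/- stably carrying human TDP1, 400 per well, compound exposure in the absence of CPT (DMSO vehicle).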
IL1B secr inh: inflammasome signaling inhibition, IL-1 beta readout; THP-1 LPS/ATP IL-1B secretion, AlphaLISA, 16 h; active compounds read low; activity change, % at 57.5 µM; hit rate 4.7% among 360,000; AID 743279; in the data active means activity change below about -50%; inconclusive means mostly about -30% to -49%
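Secreted IL-1B measured by AlphaLISA bead assay after 16 h compound exposure of THP-1 cells; compounds (final up to 57.5 uM) added 1 h before LPS (250 ng/mL) and ATP (1.25 mM) stimulation; lower signal means less secretion.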
TGFb inhibitor: TGF-b pathway inhibition. AID 588855. hit rate 1.2% among 410,000. HepG2 CAGA-GFP TGF-b/SMAD3 reporter, GFP fluorescence, 18 h; TGF-beta stimulated, 500 pg/mL final. Potency, µM (titrated, usually from 46.1 µM), hits mostly inhibitors; further: nearly all actives have a fitted effect of over 65% in size
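Inhibition of TGF-beta-driven CAGA-GFP reporter expression in HEPG2 cells is measured by cellular GFP fluorescence after 18 h stimulation with 500 pg/mL recombinant TGF-beta in 1% FBS medium at 37 degrees C.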
TDP1 cell CPT: DT40-hTDP1 cell growth loss with CPT. chicken DT40 Tdp1-/-;hTDP1 cells + 20 nM CPT, ATP luminescence, 48 h. Potency, µM (series often up to 46.2 µM), usual class: inhibitors. hit rate 12% among 420,000. AID 686979; further: nearly all actives have a fitted effect of over 55% in size
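Chicken DT40 Tdp1-/- cells stably complemented with human TDP1 were seeded at 400 cells/well in medium containing 20 nM camptothecin, exposed to pin-transferred compounds, and grown at 37 °C for at least 48 hr. Viability was read as ATP luminescence.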
HepG2 viability: HepG2 cytotoxicity, counter-screen for TGF-b inhibitors; Potency, µM (doses to about 46.1 µM), actives largely listed as cytotoxic; HepG2 CAGA-GFP viability, ATP luminescence, 18 h; hit rate 0.76% among 410,000; AID 588856
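CellTiter-Glo luminescence gave cytotoxicity after 18 hours at 37 degrees C. The cells were HepG2 CAGA-GFP in 1% FBS DMEM, stimulated with 500 pg/mL TGF-beta after compound addition. %Activity was normalised to no-cell wells (complete cell-killing) and DMSO (no toxicity), and curves were fitted and classified.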
A number is an active result; - = inactive; ? = inconclusive; . = not tested or not shown; [ ] = remark or other dose. Most compounds without a hit are left out; they make up all but 19% or so of the library. Unless noted, the call rests on the fitted dose curve; in most records, active means well fitted curve in the direction sought with a large enough effect; inconclusive means small, poorly fitted or top-dose-only effect, or another doubt; inactive means no such curve, though single readings can be large; an effect the other way counts as inactive or inconclusive.

SMILES	TDP1 inh	DT40 TDP1 no CPT	IL1B secr inh	TGFb inhibitor	TDP1 cell CPT	HepG2 viability
O=C(Cn1c2ccccc2c2nc3n(c(=O)c21)CCS3)Nc1ccccc1	-	?	-	-	20.6µM	-
Oc1ccc(N=Cc2cc(Br)c(N3CCOCC3)o2)cc1	-	21µM	-	-	?	-
COc1cccc(Cn2c(=O)c(-c3ccc(F)c(F)c3)nc3cncnc32)c1	.	?	.	.	-	.
CCN1CCN(C(c2ccc(SC)cc2)c2c(O)cc(C)n(Cc3ccco3)c2=O)CC1 (stereo not drawn)	-	-	.	-	-	-
O=C(Nc1ccc(F)cc1)c1cc(S(=O)(=O)N2CCCCC2)ccc1F	-	-	-	-	-	-
CSc1ccccc1C(=O)Nc1nc2ccccc2[nH]1	-	-	-	-	-	-
COC(=O)c1[nH]c2c(c1C)C(=O)CC(c1cccs1)C2 (stereo not drawn)	-	0.82µM	-	?	0.731µM	-
COC(=O)c1ccc(CC2(C)C(=O)Nc3ccc(-c4cccc(C(F)(F)F)c4)cc32)o1 (stereo not drawn)	.	16.4µM	-	?	?	22.4µM
O=C(OCC(=O)N1CCCCCC1)c1ccc(Cl)c(S(=O)(=O)N2CCCC2)c1	.	?	-	-	23.1µM	-
COc1ncccc1C(=O)NC1CCCc2c1cnn2-c1ccc(C)c(C)c1 (stereo not drawn)	-	16µM	-	?	16µM	-
CC(=O)N(C)C1=C(N2CCOCC2)C(=O)c2ccccc2C1=O	-	0.16µM	-94	1.6µM	0.18µM	0.56µM
COc1ccc(C)cc1NC(=O)C(OC(=O)CNC(=O)c1cc(C)cc(C)c1)c1ccccc1 (stereo not drawn)	-	-	-	-	-	-
COC(=O)c1ccc(NC(=O)c2ccc3nccnc3c2)cc1	-	29µM	-	-	-	-
COc1ccccc1N1CCN(C(=O)c2cc(-c3ccccc3O)on2)CC1	-	18.4µM	-	-	20.6µM	-
CC1(C(=O)NS(=O)(=O)c2cccc(C#N)c2)CCN1C(=O)C1(c2ccc(Cl)cc2)CCC1 (stereo not drawn)	.	-	-	-	-	-
OC(c1ccccc1)(c1ccccc1)C1CCN(CCCOc2cccc(OC(F)(F)F)c2)CC1	.	16.4µM	-51.0	.	16.4µM	.
C[C@H](NC(=O)c1nc[nH]c1C(=O)NCc1ccc(CNC(=O)OC(C)(C)C)cc1)C(=O)OC(C)(C)C	-	16µM	-	-	18µM	-
COc1cc(C(=O)N/C(=C\c2cn(C)c3ccccc23)C(=O)NCCCn2ccnc2)cc(OC)c1OC	-	-	-	-	-	-
Cc1ccccc1Nc1nc(N)nc(CSc2n[nH]c(N)n2)n1	-	-	-	-	-	-
CCOC(=O)c1c(-c2ccccc2)csc1NC(=O)c1cc(-c2ccc(Cl)cc2)on1	-	-	.	-	-	-
COCCn1c(/C=C/c2ccccc2)nc2ccccc21	-	?	-	-	-	-
O=C(NCCCN1CCOCC1)c1ccccc1N1C(=O)[C@@H]2Cc3c([nH]c4ccccc34)C(c3cccc(Cl)c3)N2C1=O (stereo partly drawn)	.	10µM	-	-	9.2µM	-
CCc1ccc(C(=O)c2cn(CC(=O)Nc3ccc(OC)c(OC)c3)c3ccc(C)cc3c2=O)cc1	-	-	.	-	-	-
COc1ccc(/C=N/n2c(=S)n(C)c3ccccc32)cc1OC	-	-	-	-	?	-
COc1cccc(CCNc2ncnc3sc(C(=O)N4CCN(C)CC4)c(C)c23)c1	.	-	.	.	-[9.04 µM]	.
SMILES	TDP1 inh	DT40 TDP1 no CPT	IL1B secr inh	TGFb inhibitor	TDP1 cell CPT	HepG2 viability
COc1ccc(Cl)cc1N(CC(=O)N/N=C/c1ccc(OC(C)C)cc1)S(=O)(=O)c1ccc(C)c([N+](=O)[O-])c1	-	-	-	-	-	-
Clc1nc(Cl)c2ncn(-c3ccccc3)c2n1	.	13µM	-102.8	-	8.2µM	-
CCOC(=O)C1=C(O)/C(=C\c2cc(C)n(-c3ccc(F)cc3)c2C)N=C1C	-	15µM	-	-	?	-
COc1ccc2c(c1)C(=O)[C@@H](OC(=O)NC1CCCC1)[C@H](c1ccc(OC)c(Br)c1)O2	-	.	.	.	.	.
CCC(=O)N1N=C(c2ccc(C)o2)CC1c1ccc(N(C)C)cc1 (stereo not drawn)	-	-	?	-	-	7.1µM
CC(C)C1N=C2c3ccccc3N=C(SCc3cc(=O)n4cc(Cl)ccc4n3)N2C1=O (stereo not drawn)	-	15µM	-	-	?	-
Cc1cc2cc(CN(Cc3ccco3)C(=S)NCC3CCCO3)c(=O)[nH]c2cc1C (stereo not drawn)	-	21µM	-63	-	?	-
Cc1ccc(-c2ccc(CN3C(CC(C)C)C(=O)N(Cc4cn(Cc5ccco5)nn4)CCS3(=O)=O)cc2)cc1 (stereo not drawn)	.	?	-	-	-	-
N=C1/C(=C/c2cccs2)C(=O)N=C2SN=C(SCc3ccccc3)N12	-	-	-	-	-	-
CC(C)C(NS(=O)(=O)c1cccc(C(F)(F)F)c1)C(=O)NCc1cccs1 (stereo not drawn)	-	?	-	-	-	-
CN(C(=O)COc1ccc(C(C)(C)C)cc1)C1CCS(=O)(=O)C1 (stereo not drawn)	-	-	-	-	-	-

From PubChem
